Luc counter: Kinase-Glo luciferase inhibition (counter-screen); Q27757; Kinase-Glo luciferase, ATP luminescence, 8 min; Potency, µM (top dose mostly 38.3 µM), actives largely listed as inhibitors; 200,000 compounds, 0.28% hits; note: nearly all actives have a fitted effect of over 60% in size
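Inhibition of Kinase-Glo luciferase light generation was assessed at 10 uM ATP in pH 7.2 imidazole buffer, with luminescence measured after eight minutes at ambient temperature.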
Rab9 prom act: Rab9 promoter activation. Huh7 Rab9 promoter-luciferase reporter, luminescence, 24 h. Potency, µM (highest dose often 9.22 µM), actives largely listed as activators. 320,000 compounds, 2.8% hits. AID 485297; note: nearly all actives have a fitted effect of over 60% in size
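Steps: seed 1500 Huh7 Rab9-luc cells per well, rest 2 h at 37 °C; add compound in DMSO; incubate 24 h; add luciferase reagent, 10 min ambient; read luminescence.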
FLuc counter: firefly luciferase modulation, counter-screen for miR-21 project | P08659 | purified FLuc, Km substrates, luminescence inhibition | Potency, µM (series often up to 57.5 µM), most hits filed as inhibitors | 360,000 compounds, 6.9% hits; note: nearly all actives have a fitted effect of over 55% in size
Target sequence (P08659 whole entry, looked up): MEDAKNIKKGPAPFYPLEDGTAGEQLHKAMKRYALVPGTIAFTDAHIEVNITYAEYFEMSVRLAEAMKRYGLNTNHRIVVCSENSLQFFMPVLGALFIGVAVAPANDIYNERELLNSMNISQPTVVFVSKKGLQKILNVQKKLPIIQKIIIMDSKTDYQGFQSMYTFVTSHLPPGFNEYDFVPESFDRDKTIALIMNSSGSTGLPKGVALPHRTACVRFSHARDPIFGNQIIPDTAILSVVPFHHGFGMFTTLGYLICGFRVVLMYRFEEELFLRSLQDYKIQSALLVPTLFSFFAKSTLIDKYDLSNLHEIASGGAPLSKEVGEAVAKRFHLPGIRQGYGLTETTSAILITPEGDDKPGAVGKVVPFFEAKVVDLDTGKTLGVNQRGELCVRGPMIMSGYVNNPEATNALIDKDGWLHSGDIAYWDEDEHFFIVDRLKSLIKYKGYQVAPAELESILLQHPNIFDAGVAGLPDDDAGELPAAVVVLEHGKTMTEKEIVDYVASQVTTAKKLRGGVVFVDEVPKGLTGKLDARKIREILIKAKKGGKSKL
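Biochemical qHTS of compounds, final roughly 60 µM downward over six points, against 10 nM purified firefly luciferase using Km concentrations of substrates (10 uM D-luciferin, 10 uM ATP) in Tris acetate pH 7.5 buffer; luminescence output.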
NPC1 promoter act: activators of NPC1 promoter. Huh7 NPC1 promoter luciferase reporter, 24 h. Potency, µM (highest dose often 9.22 µM), actives largely listed as activators. 320,000 compounds, 2.4% hits; note: nearly all actives have a fitted effect of over 60% in size
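Cells: Huh7 expressing luciferase under the NPC1 promoter, 1500/well. Seeded 2 h, compound added, incubated 24 h at 37 °C. Luciferase reagent, 10 min ambient, then luminescence.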
ELG1 genotoxic: induces genotoxicity in HEK293T cells with luciferase-tagged ELG1. HEK293T ELG1-luciferase reporter, luminescence, 16 h. Potency, µM (titrated, usually from 46 µM), usual class: activators. 330,000 compounds, 1.3% hits; note: nearly all actives have a fitted effect of over 60% in size
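DMSO vehicle served as control against compound-treated ELG1-luciferase HEK293T cells; exposure lasted 16 hr at 37 °C and 5% CO2, followed by ONE-Glo luminescence detection after 30 min.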
SMN2 splice up: enhancers of SMN2 splice variant expression | HEK293 SMN2-luciferase splicing reporter, luminescence, 30-36 h | Potency, µM (highest dose often 46.1 µM), most hits filed as activators | 210,000 compounds, 2.8% hits; note: nearly all actives have a fitted effect of over 55% in size
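HEK293 cells carry an SMN2 minigene-luciferase reporter in which exon 7 inclusion puts luciferase in frame. Cells were seeded at 2000 cells/well, attached for 10-12 hours, then exposed to compounds for 30-36 hours at 37C before ONE-Glo luminescence.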
Large screens that a line does not name were inactive; ! = repeats disagree. An excerpt weighted towards active compounds, which were near 7.5% of everything screened. Calls come from the whole dose curve; as a rule, active = well fitted curve in the direction sought with a large enough effect; inconclusive = small, poorly fitted or top-dose-only effect, or another doubt; inactive = no such curve, though single readings can be large; an effect the other way counts as inactive or inconclusive.

CC1CCCC(NC(=O)c2ccc3c(c2)OCO3)C1C (centres undefined)	Rab9 prom act 3.5µM, FLuc counter 12µM, NPC1 promoter act inconclusive, ELG1 genotoxic 18µM (no result: Luc counter, SMN2 splice up)
O=c1[nH]nc(-c2ccccc2)c2ccccc12	none (no result: Luc counter, SMN2 splice up)
COc1cc(/C=C(\C#N)c2nc3ccc(C)cc3[nH]2)ccc1OC(C)C	none (no result: Luc counter, Rab9 prom act, NPC1 promoter act, ELG1 genotoxic)
CC(=O)Cc1nsc(NC(=O)c2cc(-c3ccc(Cl)c(Cl)c3)oc2C)n1	none
O=C(N[C@H]1/C=C\[C@@H](O)CCCC1)OCc1ccccc1	ELG1 genotoxic 14.6µM (no result: Luc counter, Rab9 prom act, FLuc counter, NPC1 promoter act, SMN2 splice up)
Cc1ccc(S(=O)(=O)N/N=C\c2ccc3c(c2)OCO3)cc1	FLuc counter 15µM
CCOC(=O)/C(=C/Nc1ccc(F)cc1)[N+](=O)[O-]	none (no result: Luc counter, SMN2 splice up)
Cc1cccc(NC(=O)c2ccc3ccccc3n2)c1C	Rab9 prom act inconclusive, FLuc counter 0.85µM, NPC1 promoter act inconclusive, ELG1 genotoxic inconclusive, SMN2 splice up 13µM
COc1cccc(/C=C/C(=O)Nc2ccc(OC)nc2)c1	FLuc counter 11µM
CCOc1cc(NC(=O)C(C)C)c(OCC)cc1NC(=O)Nc1ccccc1	none (no result: Luc counter, SMN2 splice up)
Cc1ccc(NC(=O)n2ncc3c(C)cccc32)c(C)c1	Rab9 prom act 0.316µM, FLuc counter 2.39µM!, NPC1 promoter act 0.398µM, ELG1 genotoxic inconclusive (no result: Luc counter, SMN2 splice up)
COc1ccc(NC(=S)Nc2ccccc2)cc1	none
Cc1ccc2nc(Nc3ncc4c(n3)CCCC4=O)nc(C)c2c1	none
CC(C)(C)c1ccc(OCCC(=O)OCC(=O)NC2CCCCC2)cc1	FLuc counter 16.9µM (no result: Luc counter, SMN2 splice up)
Cc1cc(C)c2c(-n3cccc3)c(C(=O)O)sc2n1	Rab9 prom act 0.63µM, FLuc counter 2.7µM, NPC1 promoter act 1µM, ELG1 genotoxic inconclusive, SMN2 splice up inconclusive
O=C(NCc1ccccc1)c1noc2c1CCCC2	ELG1 genotoxic inconclusive (no result: SMN2 splice up)
CN(C)c1ccc(-c2nc3ccccn3c2/N=C/c2ccc(Br)cc2)cc1	Luc counter inconclusive, Rab9 prom act inconclusive, FLuc counter 0.6µM, NPC1 promoter act inconclusive, ELG1 genotoxic inconclusive, SMN2 splice up 3.2µM
O=C(Nc1ccc(C(=O)O)cc1)Nc1cccc2ccccc12	FLuc counter inconclusive (no result: Luc counter, SMN2 splice up)
CCCn1nc(C(=O)Nc2cccc(S(=O)(=O)N(C)c3ccccc3)c2)c2ccccc2c1=O	none (no result: Luc counter, Rab9 prom act, FLuc counter, NPC1 promoter act, SMN2 splice up)
OCCCCNCc1ccc(OCc2ccc(Cl)cc2Cl)cc1	none
COc1cc(C(=O)N/N=C(\C)c2ccc3c(c2)OCO3)cc(OC)c1OC	none
O=C(COc1ccc(Cl)cc1)NNC(=O)c1ccccn1	none
Clc1nccnc1N/N=C/c1ccc(Br)cc1	Rab9 prom act 2µM, FLuc counter 9.5µM, NPC1 promoter act 2µM, ELG1 genotoxic inconclusive (no result: Luc counter, SMN2 splice up)
CC(C)Sc1nnc(NC(=O)c2ccc3c(c2)OCO3)s1	Rab9 prom act 1.4µM, FLuc counter 5.4µM, NPC1 promoter act 2.2µM, ELG1 genotoxic inconclusive (no result: Luc counter, SMN2 splice up)
O=C(CSc1nc2cc3ccccc3cc2[nH]1)Nc1cccc(C(F)(F)F)c1	none (no result: Luc counter, Rab9 prom act, NPC1 promoter act, ELG1 genotoxic)
CCN(CC)C(=O)CSc1ncnc2c1nnn2-c1ccc(OC)cc1	FLuc counter inconclusive
Nc1ccc(Cc2nc3c(ccc4ccccc43)[nH]2)cc1	Rab9 prom act 4µM, FLuc counter 13µM, NPC1 promoter act 4µM, ELG1 genotoxic inconclusive
Cc1ccc(C)c(N2CCN(C(=O)CCS(=O)(=O)c3cc(Br)cc4c3N(C(=O)C3CC3)CC4)CC2)c1	FLuc counter inconclusive (no result: Luc counter, Rab9 prom act, NPC1 promoter act, ELG1 genotoxic)
O=C(COC(=O)c1ccccc1Br)NCC1CCCCC1	none (no result: Luc counter, Rab9 prom act, FLuc counter, NPC1 promoter act, SMN2 splice up)
CC(C)CN1CCC(CNC(=O)CCc2nnc(Cc3c[nH]c4ccccc34)o2)CC1	none (no result: SMN2 splice up)
CCCNC(=O)c1cc2cc([N+](=O)[O-])ccc2s1	none
COc1cc(-c2noc(-c3ccc(NCc4ccccc4)c([N+](=O)[O-])c3)n2)cc(OC)c1OC	FLuc counter 15.1µM (no result: Luc counter, Rab9 prom act, NPC1 promoter act, ELG1 genotoxic, SMN2 splice up)
CCOc1nc(-c2ccc(C)cc2)ccc1-c1noc(-c2cccnc2)n1	none (no result: SMN2 splice up)
c1ccc2sc(Sc3ncnc4sccc34)nc2c1	FLuc counter 0.95µM, SMN2 splice up inconclusive
Cc1c(CCC(=O)N[C@@H](CC(C)C)C(=O)O)c(=O)oc2cc3oc4c(c3cc12)CCCC4	FLuc counter 17µM (no result: Luc counter, SMN2 splice up)
